What all share (experiment): DAPPL (digital affinity profiling via proximity ligation, sequencing); 10 mM Tris-HCl pH 7.5, 50 mM NaCl, 1 mM DTT, 4% glycerol, room temperature, 30 min; GST-TFs on glutathione beads, 16-mer random dsDNA library, 0.1% formaldehyde crosslink after washing; high values mean tight binding
What all share (settings): protein: recombinant; tags: N-terminal GST; dsDNA, one strand shown

In one test the target is T1, FLI1 (Homo sapiens, UniProt Q01543 1-452).
T1 sequence: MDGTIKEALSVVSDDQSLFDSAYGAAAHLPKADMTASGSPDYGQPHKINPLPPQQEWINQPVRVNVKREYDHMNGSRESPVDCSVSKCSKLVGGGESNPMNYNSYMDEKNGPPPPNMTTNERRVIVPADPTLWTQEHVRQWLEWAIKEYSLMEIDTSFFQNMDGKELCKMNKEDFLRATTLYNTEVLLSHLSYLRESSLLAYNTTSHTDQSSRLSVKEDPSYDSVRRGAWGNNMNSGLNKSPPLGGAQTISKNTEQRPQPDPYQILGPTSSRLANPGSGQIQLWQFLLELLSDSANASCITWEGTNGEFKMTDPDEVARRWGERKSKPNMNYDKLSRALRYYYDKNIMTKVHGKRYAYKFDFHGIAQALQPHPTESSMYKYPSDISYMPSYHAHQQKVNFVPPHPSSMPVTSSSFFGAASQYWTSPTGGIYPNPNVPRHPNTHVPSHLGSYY
The gist of the method:
(§1)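 Pools were built from human transcription factors expressed in yeast as GST fusions, captured on glutathione beads and DNA-barcoded, along with a tag-only sample. Incubation with 200 nmole of a 16-mer random double-stranded DNA library lasted 30 min at room temperature in Tris/NaCl/DTT/glycerol buffer, and was followed by washing, 0.1% formaldehyde crosslinking, proximity ligation, PCR amplification and Illumina NextSeq500 sequencing. Binding signal is the quotient of each hexamer's read frequency for a factor and its frequency for the tag-only sample.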

The target of another test is T2, ELK1 (Homo sapiens, UniProt P19419 1-428).
T2 sequence: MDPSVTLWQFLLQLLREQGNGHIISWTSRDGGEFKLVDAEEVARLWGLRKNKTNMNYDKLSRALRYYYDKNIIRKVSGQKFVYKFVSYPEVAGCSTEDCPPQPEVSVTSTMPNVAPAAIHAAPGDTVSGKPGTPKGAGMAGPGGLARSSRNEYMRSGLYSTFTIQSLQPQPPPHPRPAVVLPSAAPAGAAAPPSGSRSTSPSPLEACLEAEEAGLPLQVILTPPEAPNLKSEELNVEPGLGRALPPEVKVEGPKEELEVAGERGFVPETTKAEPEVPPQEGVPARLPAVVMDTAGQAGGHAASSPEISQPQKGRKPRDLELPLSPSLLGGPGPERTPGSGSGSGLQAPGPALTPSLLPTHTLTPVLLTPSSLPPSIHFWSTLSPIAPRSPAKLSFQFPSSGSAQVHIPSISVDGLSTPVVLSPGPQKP
The gist of the method:
as §1

The next test deals with T3, GABPA (Homo sapiens, UniProt Q06546 1-454).
T3 sequence: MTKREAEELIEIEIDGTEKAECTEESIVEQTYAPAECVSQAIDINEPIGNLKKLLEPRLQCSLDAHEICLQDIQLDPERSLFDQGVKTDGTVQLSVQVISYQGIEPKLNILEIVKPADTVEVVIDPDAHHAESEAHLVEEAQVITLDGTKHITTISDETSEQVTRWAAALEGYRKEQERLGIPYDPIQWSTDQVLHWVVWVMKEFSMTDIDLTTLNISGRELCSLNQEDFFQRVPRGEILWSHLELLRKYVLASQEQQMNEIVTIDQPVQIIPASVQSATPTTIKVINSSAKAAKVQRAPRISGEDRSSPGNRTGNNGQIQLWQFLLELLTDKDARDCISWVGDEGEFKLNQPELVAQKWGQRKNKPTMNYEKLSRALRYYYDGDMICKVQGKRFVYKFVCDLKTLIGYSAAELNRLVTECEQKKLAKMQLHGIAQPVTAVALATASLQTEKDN
The gist of the method: as §1

In a further test the target is T4, ERG (Homo sapiens, UniProt P11308 1-479).
T4 sequence: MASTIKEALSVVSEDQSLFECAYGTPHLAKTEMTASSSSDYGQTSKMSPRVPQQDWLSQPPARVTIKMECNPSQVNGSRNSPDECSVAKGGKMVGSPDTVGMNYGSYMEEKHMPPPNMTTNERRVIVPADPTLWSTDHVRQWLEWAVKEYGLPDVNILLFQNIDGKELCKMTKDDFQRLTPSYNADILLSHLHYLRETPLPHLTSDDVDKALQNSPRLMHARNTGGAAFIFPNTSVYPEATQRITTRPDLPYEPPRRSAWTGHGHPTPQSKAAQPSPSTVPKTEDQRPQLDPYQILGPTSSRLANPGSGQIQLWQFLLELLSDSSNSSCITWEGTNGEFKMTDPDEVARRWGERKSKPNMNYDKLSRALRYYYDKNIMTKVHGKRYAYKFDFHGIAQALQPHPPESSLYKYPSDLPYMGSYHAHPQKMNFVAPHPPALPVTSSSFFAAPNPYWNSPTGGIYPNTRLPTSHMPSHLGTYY
Summed up: as §1

The target in a further test is ELF1 (Homo sapiens, UniProt P32519 1-619). Summed up: as §1
Sequence of ELF1 (P32519 whole entry): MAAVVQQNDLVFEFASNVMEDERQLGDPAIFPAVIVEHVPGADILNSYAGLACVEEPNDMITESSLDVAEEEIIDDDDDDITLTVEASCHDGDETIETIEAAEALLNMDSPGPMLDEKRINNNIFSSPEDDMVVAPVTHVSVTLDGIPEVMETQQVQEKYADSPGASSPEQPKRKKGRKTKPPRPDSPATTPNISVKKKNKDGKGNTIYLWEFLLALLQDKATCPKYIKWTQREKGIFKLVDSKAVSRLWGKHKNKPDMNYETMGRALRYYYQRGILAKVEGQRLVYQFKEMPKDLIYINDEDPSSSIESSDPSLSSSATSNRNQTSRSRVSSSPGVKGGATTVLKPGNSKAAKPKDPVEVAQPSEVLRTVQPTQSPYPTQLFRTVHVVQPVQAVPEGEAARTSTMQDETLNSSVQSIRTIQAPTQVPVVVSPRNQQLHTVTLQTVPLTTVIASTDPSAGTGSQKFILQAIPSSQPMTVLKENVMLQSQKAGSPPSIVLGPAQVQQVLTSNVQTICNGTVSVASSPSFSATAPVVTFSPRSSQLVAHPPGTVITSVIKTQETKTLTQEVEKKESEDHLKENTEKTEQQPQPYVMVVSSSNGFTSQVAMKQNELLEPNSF
Another test has as its target T5, EHF (Homo sapiens, UniProt Q9NZC4 1-300).
T5 sequence: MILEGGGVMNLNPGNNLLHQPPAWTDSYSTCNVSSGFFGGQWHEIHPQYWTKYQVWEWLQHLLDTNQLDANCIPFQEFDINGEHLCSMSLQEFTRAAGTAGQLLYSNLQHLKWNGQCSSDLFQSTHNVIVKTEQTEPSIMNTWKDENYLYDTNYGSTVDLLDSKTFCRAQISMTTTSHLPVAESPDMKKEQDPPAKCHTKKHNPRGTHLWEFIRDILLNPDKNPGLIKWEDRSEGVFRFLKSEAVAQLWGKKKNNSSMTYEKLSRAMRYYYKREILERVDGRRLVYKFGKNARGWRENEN
Summed up: as §1

The target in another test is SPI1 (Homo sapiens, UniProt P17947 1-270). The gist of the method: as §1
The next test deals with SPIB (Homo sapiens, UniProt Q01892 1-262). The gist of the method:
as §1

The next test concerns the target T6, ELK3 (Homo sapiens, UniProt P41970 1-407).
T6 sequence: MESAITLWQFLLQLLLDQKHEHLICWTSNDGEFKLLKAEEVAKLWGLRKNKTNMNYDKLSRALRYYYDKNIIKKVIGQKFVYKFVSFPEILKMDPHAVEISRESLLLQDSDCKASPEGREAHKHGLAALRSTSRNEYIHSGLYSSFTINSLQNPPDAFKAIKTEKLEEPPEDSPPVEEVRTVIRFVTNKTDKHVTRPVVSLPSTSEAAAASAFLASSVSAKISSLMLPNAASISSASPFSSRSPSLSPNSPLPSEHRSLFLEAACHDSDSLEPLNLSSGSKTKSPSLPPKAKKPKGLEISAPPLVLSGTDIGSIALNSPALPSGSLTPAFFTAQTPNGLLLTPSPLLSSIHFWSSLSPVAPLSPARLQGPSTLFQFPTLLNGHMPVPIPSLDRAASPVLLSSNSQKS
Summed up:
as §1

The results in this text go back to PMC7862700, “An all-to-all approach to the identification of sequence-specific readers for epigenetic DNA modifications on cytosine”.

Sequence of SPIB (Q01892 whole entry): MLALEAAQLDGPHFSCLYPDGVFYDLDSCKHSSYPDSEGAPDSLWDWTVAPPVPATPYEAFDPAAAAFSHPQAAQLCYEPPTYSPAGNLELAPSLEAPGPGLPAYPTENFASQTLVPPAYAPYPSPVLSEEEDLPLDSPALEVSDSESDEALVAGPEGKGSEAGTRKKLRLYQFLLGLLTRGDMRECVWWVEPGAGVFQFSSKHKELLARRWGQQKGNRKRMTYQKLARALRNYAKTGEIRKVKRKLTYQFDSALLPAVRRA

Consider CTACTA, for which the binding signal was 1.32 fold enrichment (6-mer frequency, TF over GST control) with FLI1; 1.36 fold enrichment (6-mer frequency, TF over GST control) in the test with ELK1; 1.34 fold enrichment (6-mer frequency, TF over GST control) with GABPA; 1.24 fold enrichment (6-mer frequency, TF over GST control) with ERG; 1.39 fold enrichment (6-mer frequency, TF over GST control) with ELF1; 1.33 fold enrichment (6-mer frequency, TF over GST control) with EHF. In addition, the binding signal with SPI1 was 1.32 fold enrichment (6-mer frequency, TF over GST control); with SPIB, 1.3 fold enrichment (6-mer frequency, TF over GST control); with ELK3 it was 1.37 fold enrichment (6-mer frequency, TF over GST control).
For the sequence TACTCC, the binding signal was 1.3 fold enrichment (6-mer frequency, TF over GST control) with FLI1; 1.2 fold enrichment (6-mer frequency, TF over GST control) in the test with ELK1; 1.49 fold enrichment (6-mer frequency, TF over GST control) in the test with GABPA; 1.35 fold enrichment (6-mer frequency, TF over GST control) with ERG; 1.37 fold enrichment (6-mer frequency, TF over GST control) in the test with ELF1; 1.26 fold enrichment (6-mer frequency, TF over GST control) in the test with EHF. The binding signal with SPI1 is 1.24 fold enrichment (6-mer frequency, TF over GST control); with SPIB, 1.23 fold enrichment (6-mer frequency, TF over GST control); with ELK3, 1.44 fold enrichment (6-mer frequency, TF over GST control).
With TCTACC, the binding signal with FLI1 is 1.54 fold enrichment (6-mer frequency, TF over GST control); with ELK1, 1.67 fold enrichment (6-mer frequency, TF over GST control); with GABPA, 1.58 fold enrichment (6-mer frequency, TF over GST control); with ERG, 1.61 fold enrichment (6-mer frequency, TF over GST control); with ELF1, 1.59 fold enrichment (6-mer frequency, TF over GST control); in the test with EHF it was 1.61 fold enrichment (6-mer frequency, TF over GST control). For the same sequence, the binding signal with SPI1 was 1.54 fold enrichment (6-mer frequency, TF over GST control); in the test with SPIB, 1.68 fold enrichment (6-mer frequency, TF over GST control); with ELK3 it was 1.43 fold enrichment (6-mer frequency, TF over GST control).
For CCGCCT, the binding signal with FLI1 was 1.68 fold enrichment (6-mer frequency, TF over GST control); in the test with ELK1 it was 1.55 fold enrichment (6-mer frequency, TF over GST control); in the test with GABPA, 1.55 fold enrichment (6-mer frequency, TF over GST control); with ERG, 1.55 fold enrichment (6-mer frequency, TF over GST control); with ELF1 it was 1.66 fold enrichment (6-mer frequency, TF over GST control); with EHF it was 1.67 fold enrichment (6-mer frequency, TF over GST control). In addition, the binding signal in the test with SPI1 is 1.5 fold enrichment (6-mer frequency, TF over GST control); with SPIB, 1.63 fold enrichment (6-mer frequency, TF over GST control); with ELK3 it was 1.82 fold enrichment (6-mer frequency, TF over GST control).
AAATTT: the binding signal is 1.31 fold enrichment (6-mer frequency, TF over GST control) with FLI1; 1.31 fold enrichment (6-mer frequency, TF over GST control) in the test with ELK1; 1.26 fold enrichment (6-mer frequency, TF over GST control) in the test with GABPA; 1.3 fold enrichment (6-mer frequency, TF over GST control) with ERG; 1.25 fold enrichment (6-mer frequency, TF over GST control) with ELF1; 1.33 fold enrichment (6-mer frequency, TF over GST control) in the test with EHF. The binding signal with SPI1 is 1.22 fold enrichment (6-mer frequency, TF over GST control); with SPIB it was 1.45 fold enrichment (6-mer frequency, TF over GST control); with ELK3 it was 1.28 fold enrichment (6-mer frequency, TF over GST control).
For GTGCTT, the binding signal was 1.21 fold enrichment (6-mer frequency, TF over GST control) with FLI1; 1.36 fold enrichment (6-mer frequency, TF over GST control) with ELK1; 1.3 fold enrichment (6-mer frequency, TF over GST control) with GABPA; 1.38 fold enrichment (6-mer frequency, TF over GST control) with ERG; 1.2 fold enrichment (6-mer frequency, TF over GST control) in the test with ELF1; 1.24 fold enrichment (6-mer frequency, TF over GST control) in the test with EHF. Moreover, the binding signal was 1.33 fold enrichment (6-mer frequency, TF over GST control) with SPI1; 1.24 fold enrichment (6-mer frequency, TF over GST control) in the test with SPIB; 1.4 fold enrichment (6-mer frequency, TF over GST control) in the test with ELK3.
With AATGGC, the binding signal is 1.32 fold enrichment (6-mer frequency, TF over GST control) in the test with FLI1; 1.33 fold enrichment (6-mer frequency, TF over GST control) in the test with ELK1; 1.37 fold enrichment (6-mer frequency, TF over GST control) with GABPA; 1.43 fold enrichment (6-mer frequency, TF over GST control) with ERG; 1.39 fold enrichment (6-mer frequency, TF over GST control) with ELF1; 1.5 fold enrichment (6-mer frequency, TF over GST control) in the test with EHF. For the same sequence, the binding signal with SPI1 was 1.39 fold enrichment (6-mer frequency, TF over GST control); with SPIB it was 1.37 fold enrichment (6-mer frequency, TF over GST control); in the test with ELK3, 1.26 fold enrichment (6-mer frequency, TF over GST control).
